Bioassay records (PubChem BioAssay)
TDP1 cell noCPT – qHTS for Inhibitors of human tyrosyl-DNA phosphodiesterase 1 (TDP1): qHTS in cells in absence of CPT; DT40 Tdp1-/- hTDP1 cells, no CPT, ATP luminescence, 48 h; Potency, µM (titrated, usually from 46.2 µM), for inactives: top-dose activity change, negative = growth inhibition, actives largely listed as inhibitors; 15% of 420,000 active; AID 686978, 2013; also: nearly all actives have a fitted effect of over 55% in size
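Growth of hTDP1-complemented DT40 Tdp1-knockout cells is measured by ATP luminescence after at least 48 hr compound exposure at 37 °C, with DMSO substituting for the 20 nM CPT used in the parallel screen.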
KB-V1 cytotox – kills drug-selected multidrug resistant KB-V1 cells. 3.4% of 400,000 active. Potency, µM (highest dose often 46.1 µM), actives largely listed as cytotoxic. KB-V1 MDR cells viability, CellTiter-Glo, 72 h; also: nearly all actives have a fitted effect of over 60% in size
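Cytotoxicity toward P-gp-expressing KB-V1 cells was determined as loss of CellTiter-Glo luminescence after 72 h at 37 degrees C. Compounds were tested in quantitative HTS format across a concentration range, with curves fitted to normalized data.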
HT1080 IDH1KD tx – HT-1080 IDH1 knockdown cell toxicity (counter line). HT-1080 IDH1 knockdown viability, ATP luminescence, 48 h. Potency, µM (highest dose often 46.1 µM), inactives show at the top dose activity, negative = toxicity, hits mostly cytotoxic. 2% of 360,000 active. AID 686971;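 also: 0% = DMSO wells and -100% = cell-free medium wells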
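Viability of IDH1-knockdown HT-1080 fibrosarcoma cells was assessed by CellTiter-Glo after 48 h at 37 °C with titrated compound; concentration-effect curves were classified by fit quality and response size.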
KB-3-1 tox – kills parental KB-3-1 adenocarcinoma cells; Potency, µM (doses to about 46.1 µM), actives largely listed as cytotoxic; 1.4% of 400,000 active; KB-3-1 viability, CellTiter-Glo ATP luminescence, 72 h; also: nearly all actives have a fitted effect of over 60% in size
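Parental KB-3-1 adenocarcinoma cells in phenol-red-free DMEM with 10% FBS were pin-treated with compounds at several concentrations, incubated 72 h at 37 °C, and viability read by CellTiter-Glo luminescence; concentration-effect curves were fitted after normalization.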
HT1080NT lethal – kills 2HG-producing HT-1080-NT fibrosarcoma cells | HT-1080-NT fibrosarcoma viability, CellTiter-Glo ATP luminescence, 48 h | Potency, µM (top dose mostly 46.1 µM), for inactives: top-dose activity, negative = less viability, usual class: cytotoxic | 1.6% of 360,000 active;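 also: NT is the 2HG producing partner of a matched IDH1 knockdown line; 0% = DMSO-treated cells and -100% = media-only wells without cells; nearly all actives have a fitted effect of over 55% in size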
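Fibrosarcoma NT cells, 750 per well in 5% FBS RPMI, were exposed to compound for 48 hours. Viability: CellTiter-Glo luminescence.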
DT40 TDP1 CPT – DT40-hTDP1 cell growth loss with CPT | chicken DT40 Tdp1-/-;hTDP1 cells + 20 nM CPT, ATP luminescence, 48 h | Potency, µM (doses to about 46.2 µM), inactives show top-dose activity change, negative = growth inhibition, usual class: inhibitors | 12% of 420,000 active | AID 686979; also: nearly all actives have a fitted effect of over 55% in size
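Chicken DT40 Tdp1-/- cells complemented with human TDP1, 400 cells/well, exposed to compounds plus 20 nM camptothecin for at least 48 h at 37 C; viability read as ATP content by CellTiter-Glo luminescence.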
An asterisk follows results filed as active; i = inactive; ? = inconclusive; · = no result given; ! = a repeat was not active; [ ] = remark or other dose. Hits are enriched below; roughly 19% of the tested compounds scored in any of these assays. Calls follow the shape of the dose curve; as a rule, active = well fitted curve in the direction sought with a large enough effect; inconclusive = small, poorly fitted or top-dose-only effect, or another doubt; inactive = no such curve, though single readings can be large; an effect the other way counts as inactive or inconclusive. Unless noted, % is scaled to controls: 0 for no effect and ±100 for the full control effect; potency is read from the fitted curve at half-maximal effect.

SMILES	TDP1 cell noCPT	KB-V1 cytotox	HT1080 IDH1KD tx	KB-3-1 tox	HT1080NT lethal	DT40 TDP1 CPT
Cc1ccc(S(=O)(=O)NCCc2nnc3ccc(SCc4ccccc4F)nn23)cc1	21µM*	i	·	i	·	18µM*
Cc1cccc(-c2nc(S(=O)(=O)c3ccccc3)c(N3CCN(c4ccccc4)CC3)o2)c1	7.3µM*	i	·	i	·	18µM*
COC(=O)CN1C(=S)N(Cc2ccccc2)C(=O)C1CC(=O)Nc1ccc(Br)cc1 (configuration not stated)	?	i	?	i	?	16µM*
CCCCN(C=O)c1c(CC)nc2c(OCc3ccc(Cl)cc3)cccn12	23µM*	?	?	?	?	18µM*
O=[N+]([O-])c1nccn1CCCCCCN1CCOCC1	-7%	i	14%	i	14%	3%
CCCNC(=O)C(=O)NCC(c1ccc2c(c1)OCO2)N1CCOCC1 (configuration not stated)	-5%	i	·	i	·	5%
CNC(=S)N/N=C/c1cn(Cc2ccc(F)cc2)c2ccccc12	10µM*	15µM*	-28%	?	-27%	16µM*
O=C(Cc1ccc(NC(=O)N2CCCCc3ccccc32)cc1)NCc1ccccc1	23µM*	i	·	i	·	23µM*
Cc1ccc(NC(=O)CCNS(=O)(=O)c2cc(Br)cnc2N)cc1Cl	?	13µM*	-21%	?	-9%	?
Cc1ccccc1CN(C)CC(=O)Nc1cccc(S(=O)(=O)N(C)c2ccccc2)c1	16µM*	?	-9%	?	-15%	21µM*
Cn1c(CC2C(=O)Nc3ccc(Br)cc32)nc2ccccc2c1=O (configuration not stated)	?	10µM*	-27%	?	?	?
O=C(c1cccc(F)c1)N1CCCC(C(=O)N2CCCCCC2)C1 (configuration not stated)	-4%	i	0%	i	-2%	0%
CC1(C)CC(=O)C=C(c2cccc3c2sc2ccccc23)C1	?	i	0%	i	9%	-16%
CC(C)CC(=O)c1c(O)c(C=O)c(O)c2c1O[C@@]1(C)[C@@H](C2)C[C@H]2C[C@@H]1C2(C)C	-1%	i	5%	i	5%	-2%
O=C1NC(=S)N/C1=C/c1cc2c(cc1[N+](=O)[O-])OCO2	0.58µM*	i	-4%	i	6%	4.1µM*
CC(C)Oc1cc(NC(=O)CSCC(=O)Nc2cccc(C(F)(F)F)c2)c(Cl)cc1Cl	-22%	13µM*	?	i	-20%	-27%
Cc1ccc(S(=O)(=O)Nc2c(C(=O)O)[nH]c3ccccc23)c(C)c1	20%	?	6%	i	-1%	-26%
CCNC(=O)C1(C)CCN(C(=O)c2ccc(OC)c(OC)c2)C1 (configuration not stated)	-1%	i	-1%	?	5%	-7%
Cn1c(=NC(=O)CN2C(=O)C3CC=CCC3C2=O)sc2ccccc21 (configuration not stated)	?	5.2µM*!	14%	i	14%	?
CN(C)CCN(C)C1CN(Cc2ccc(F)cc2)S(=O)(=O)C1 (configuration not stated)	-12%	i	26%	i	14%	-9%
Cc1cccc(Nc2nc(N)c([N+](=O)[O-])c(NCc3ccco3)n2)c1	?	7.3µM*	?	?	?	-9%
COc1cc2[nH]c(=O)n(CCCC(=O)N3CCN(c4cccc(C(F)(F)F)c4)CC3)c(=O)c2cc1OC	2.3µM*	i	·	i	·	4.6µM*
O=C(C[n+]1cccc(Br)c1)c1ccc2c(c1)CCCC2	?	i	·	?	·	?
Cc1ccc(C)c(S(=O)(=O)Nc2ccc(C(=O)NCCc3ccccn3)cc2)c1	-24%	i	13%	i	19%	-10%
CCOC(=O)c1c(C)oc2c1c(CN1CCN(C(=O)OCC)CC1)c(O)c1ccccc12	21µM*	i	?	i	-10%	?
SMILES	TDP1 cell noCPT	KB-V1 cytotox	HT1080 IDH1KD tx	KB-3-1 tox	HT1080NT lethal	DT40 TDP1 CPT
O=C1C=C(NCCc2cc(Br)c(O)c(Br)c2)C(=O)c2ncccc21	2.1µM*	5.8µM*	10µM*	7.3µM*	?	1.2µM*
CCOC(=O)C1CCN(c2cc3c(cc2NC(=O)c2ccccc2F)n(C)c(=O)n3C)CC1	-15%	i	11%	i	26%	-24%
Fc1cc(F)c2nc(N3CCCC3)sc2c1	8%	i	4%	i	9%	-5%
CC1CC2OC(=O)C3(C)CCCC(C)(C23)C1(O)CCc1ccoc1 (configuration not stated)	3%	i	2%	i	-20%	-29%
CCc1ccc(CCC(=O)N2CCN(S(=O)(=O)c3ccc(Br)cc3)CC2)cc1	18µM*	?	-22%	i	-16%	?
CCOC(=O)[C@]12CCCC=C1N(Cc1ccccc1)C(=O)[C@H](CC(=O)N1CCC(c3ccccc3)CC1)C2	?	?	-23%	i	?	16µM*
O=C(c1cccc(S(=O)(=O)NCc2ccccc2)c1)N1CCN(c2ccccc2)CC1	5.2µM*	i	?	?	?	6.5µM*
N#CC1(C#N)COC23CCCCC2C1(C#N)C(=N)O3 (configuration not stated)	5.8µM*	?	-13%	?	-4%	5.8µM*
CCC(C)(C)C1CCC2(CC1)NC(=O)N(CC(=O)N(C)CCOc1ccc(Cl)cc1)C2=O (configuration not stated)	23µM*	?	0%	i	1%	?
COc1ccc2c(c1)CC/C(=C\c1ccc(OC)c(Cn3nc(C)cc3C)c1)C2=O	18µM*	?	?	?	?	16µM*
CCOc1ccccc1NC(=O)COc1ccc(S(=O)(=O)NC2CCCCC2)cc1	?	i	·	i	·	?
CCOc1ccccc1NC(=O)COC(=O)Cc1ccc(-c2ccccc2)cc1	?	i	3%	i	4%	0%
Cc1cccc(CNS(=O)(=O)c2ccc3[nH]c(=O)ccc3c2)c1	-18%	i	·	i	·	?
CCCCC(=O)NNC(=S)NC(=O)c1ccc(C)cc1	?	i	?	?	?	-104%
N[C@H](C(=O)O)c1cc(O)cc(O)c1	-8%	·	·	·	·	?
